TGFb inhibitor – inhibitors of TGF-b signaling; HepG2 CAGA-GFP TGF-b/SMAD3 reporter, GFP fluorescence, 18 h; TGF-beta stimulated, 500 pg/mL final; AID 588855; Potency, µM (doses to about 46.1 µM), most hits filed as inhibitors; 410,000 tested, 1.2% active; note: nearly all actives have a fitted effect of over 65% in size
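HEPG2 CAGA-GFP reporter cells (1000/well, DMEM with 1% FBS) received compounds, then recombinant TGF-beta at 500 pg/mL final for 18 hours at 37 degrees C. Per-cell GFP summed per well was normalised to unstimulated and stimulated DMSO controls before curve fitting.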
DT40 TDP1 CPT – growth inhibition of DT40 Tdp1-/-;hTDP1 cells with camptothecin (screen for TDP1 inhibitors); chicken DT40 Tdp1-/-;hTDP1 cells + 20 nM CPT, ATP luminescence, 48 h; Potency, µM (titrated, usually from 46.2 µM), most hits filed as inhibitors; 420,000 tested, 12% active; AID 686979; note: nearly all actives have a fitted effect of over 55% in size
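Chicken DT40 Tdp1-/- cells stably complemented with human TDP1 were seeded at 400 cells/well in medium containing 20 nM camptothecin, exposed to pin-transferred compounds, and grown at 37 °C for at least 48 hr. Viability was read as ATP luminescence.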
DT40 TDP1 no CPT – qHTS for Inhibitors of human tyrosyl-DNA phosphodiesterase 1 (TDP1): qHTS in cells in absence of CPT; 420,000 tested, 15% active; DT40 Tdp1-/- hTDP1 cells, no CPT, ATP luminescence, 48 h; AID 686978, 2013; Potency, µM (titrated, usually from 46.2 µM), actives largely listed as inhibitors; note: nearly all actives have a fitted effect of over 55% in size
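Chicken DT40 Tdp1-/- cells complemented with human TDP1, screened without camptothecin (DMSO vehicle only), 400 cells/well. Compounds pin-transferred, cells incubated at 37 °C for at least 48 hr. Growth read as ATP-dependent luminescence (CellTiter-Glo, 30 min at RT).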
TDP1 block – TDP1 (human) enzyme inhibition | 350,000 tested, 0.28% active | recombinant TDP1, AlphaScreen DNA substrate cleavage | Potency, µM (series often up to 130 µM), most hits filed as inhibitors | Q9NUW8; note: nearly all actives have a fitted effect of over 40% in size
Target sequence (Q9NUW8 whole entry, looked up): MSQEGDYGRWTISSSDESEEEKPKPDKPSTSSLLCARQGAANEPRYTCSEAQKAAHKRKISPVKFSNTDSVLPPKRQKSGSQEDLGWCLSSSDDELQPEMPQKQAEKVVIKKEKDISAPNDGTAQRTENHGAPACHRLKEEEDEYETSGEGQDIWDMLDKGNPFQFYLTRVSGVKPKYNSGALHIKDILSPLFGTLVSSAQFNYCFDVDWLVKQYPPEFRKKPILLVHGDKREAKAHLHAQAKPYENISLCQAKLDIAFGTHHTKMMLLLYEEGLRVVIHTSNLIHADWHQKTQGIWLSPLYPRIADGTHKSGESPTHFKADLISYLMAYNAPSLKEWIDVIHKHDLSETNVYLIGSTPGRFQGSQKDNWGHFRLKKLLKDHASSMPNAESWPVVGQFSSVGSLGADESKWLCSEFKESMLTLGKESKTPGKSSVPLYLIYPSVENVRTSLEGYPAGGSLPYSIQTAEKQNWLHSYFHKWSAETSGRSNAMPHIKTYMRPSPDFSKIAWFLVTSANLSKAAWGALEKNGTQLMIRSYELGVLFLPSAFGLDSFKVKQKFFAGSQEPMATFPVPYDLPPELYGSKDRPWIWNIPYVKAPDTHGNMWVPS
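Steps: enzyme plus compound, 15 min RT; add biotin/phosphotyrosine-FITC oligonucleotide (15 nM final), react 5 min; add donor/acceptor beads (10 ug/ml final), 10 min; read AlphaScreen. Tdp1 at 1 nM final.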
HepG2 viability – kills HepG2 cells in TGF-b inhibitor counter-screen. Potency, µM (doses to about 46.1 µM), actives largely listed as cytotoxic. AID 588856. 410,000 tested, 0.76% active. HepG2 CAGA-GFP viability, ATP luminescence, 18 h
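HepG2 CAGA-GFP cells (1000/well, DMEM with 1% FBS) received compound, then TGF-beta at 500 pg/mL final, and were incubated 18 hours at 37 degrees C. Viability was read by CellTiter-Glo luminescence. Media-only wells were set as complete cell-killing and DMSO as no toxicity.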
IL-1B inflam inh – inflammasome signaling inhibition, IL-1 beta readout; THP-1 LPS/ATP IL-1B secretion, AlphaLISA, 16 h; hits give low values; activity change, % at 57.5 µM; 360,000 tested, 4.7% active; in the data active = activity change below about -50%; inconclusive = mostly about -30% to -49%
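THP-1 cells pretreated 1 hr with compounds (up to 57.5 uM final), then stimulated with LPS (250 ng/mL final) plus ATP (1.25 mM final); secreted IL-1B measured by AlphaLISA after 16 hr, decreased signal indicating inhibition.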
Numbers stand for hits; – = inactive; ? = inconclusive; · = not tested or not shown; ! = a repeat was not active; [ ] = dose if it differs, or a comment. Most compounds without a hit are left out; they make up all but 18% or so of the library. Unless noted, calls come from the whole dose curve; as a rule, active = well fitted curve in the direction sought with a large enough effect; inconclusive = small, poorly fitted or top-dose-only effect, or another doubt; inactive = no such curve, though single readings can be large; an effect the other way counts as inactive or inconclusive.

SMILES | TGFb inhibitor | DT40 TDP1 CPT | DT40 TDP1 no CPT | TDP1 block | HepG2 viability | IL-1B inflam inh
COc1ccc(S(=O)(=O)Oc2cc(C(=S)N3CCOCC3)ccc2OC)cc1 | ? | ? | – | – | – | –
Cc1cccc(Oc2nc3ccccn3c(=O)c2/C=C(\C#N)C(=O)NC2CCS(=O)(=O)C2)c1C (stereo not drawn) | – | ? | ? | –[0.0935 µM] | – | -99
COc1ccc(NC(=O)Cn2c(SCc3ccc(F)cc3)nc3cccnc32)c(OC)c1 | – | ? | 21µM | – | – | ·
NNC(=O)CCCCCCCCCCOCCCCO | – | – | 13µM | – | – | –
COc1ccc(S(=O)(=O)N2CCC(c3nc4ccccc4[nH]3)CC2)cc1 | – | ? | 10µM | – | – | –
CCCC(=O)O[C@@H]1C[C@@H](C)N(C(=O)c2ccccc2)c2ccc(C)cc21 | ? | 21µM | 21µM | – | – | –
CCn1c(C)c(C)c2cc(C(=O)N3CCc4ccccc4C3)ccc21 | ? | ? | 15µM | – | – | –
CC(C)CNC(=S)NNC(=O)c1csc2c1CCC(C)C2 (stereo not drawn) | – | ? | 21µM | – | – | ?
COc1ccc(/C(C)=N/OC/C(O)=C(\C#N)c2nc3ccccc3[nH]2)cc1OC | – | ? | 16.4µM | – | – | –
CN1CCN(C(=O)C2=C[C@@H](c3coc4ccccc4c3=O)C[C@@H](OCc3ccc(CO)cc3)O2)CC1 | – | – | – | – | – | –
CCCCNC(=O)c1ccc2nc(CC)c(N(C)Cc3ccc(OC)cc3)n2c1 | – | 16µM | ? | · | – | –
COc1cccc(-c2cc3nc(C)cc(N4CCN(C(=O)c5ccoc5)CC4)n3n2)c1 | – | ? | 20.6µM | · | – | –
Oc1ccc2ccccc2c1-c1sc(Nc2ccccc2)n[n+]1-c1ccc(F)cc1 | – | ? | 16µM | · | – | –
CCOC(=O)c1nn(-c2ccccc2C)c(=O)c2c(N)scc12 | – | ? | ? | – | – | –
COc1ccc(NC(=O)Cn2c(SCc3ccc(F)cc3)nc3cccnc32)cc1OC | ? | 3.7µM | 2.3µM | – | – | ·
CC(C)n1c(O)c(/C=C2\C=NN=C2c2ccccc2)sc1=S | ? | ? | ? | – | 16µM | ·
CCOC(=O)N1CCN(CCC(=O)Nc2cccc(Cl)c2C)CC1 | – | – | ? | · | – | –
CN1C2CCC1/C(=C\c1ccccc1)C(=O)/C2=C\c1ccccc1 | – | 12µM | 6.5µM | – | – | -95
Cc1ccc(S(=O)(=O)N2CCC[C@H]2C(=O)OCC(=O)Nc2ccc3c(c2)OCO3)cc1 | – | – | – | – | – | –
COc1cc(NC(=O)c2cccc(F)c2)cc(OC)c1OC | ? | – | – | – | – | –
COc1cc2sc3ccc(-c4ccc(CN5CCOCC5)cc4)cc3c(=O)c2cc1OC | – | 18.4µM | 13µM | – | – | –
COC(=O)c1cc(S(=O)(=O)NCC2CCN(Cc3cccc(Cl)c3)CC2)c[nH]1 | – | – | ? | – | – | –
CCC(=O)N1c2ccccc2CC1C(=O)NCCCN1CCN(c2cccc(Cl)c2)CC1 (stereo not drawn) | – | ? | ? | – | – | ·
Oc1ccc(/C=N/n2cc(-c3ccccc3)[nH]c2=S)cc1 | – | ? | ? | – | – | –
Cc1nnc(Sc2cc(C(=O)NC3CC3)c3ccccc3n2)s1 | – | ? | 7.3µM | · | – | –
SMILES | TGFb inhibitor | DT40 TDP1 CPT | DT40 TDP1 no CPT | TDP1 block | HepG2 viability | IL-1B inflam inh
Cc1ccc(C(=O)N(Cc2ccco2)Cc2ccco2)cc1 | ? | – | ? | – | – | ·
CC1Cc2ccccc2N1S(=O)(=O)c1cccs1 (stereo not drawn) | – | 21µM | 16µM | – | – | –
O=C(Nc1ccc2c(c1)OCCO2)c1ccccc1F | – | 7.31µM | 14.6µM | – | – | –
CC(C)Oc1ccc(CNC(=O)Cn2c(=O)oc3ccccc32)cc1 | – | ? | 16µM | – | – | –
c1ccc(COc2ncnc3c2ncn3CCCN2CCN(c3ncccn3)CC2)cc1 | ? | ? | ? | · | – | –
C=C(C)c1cccc(C(C)(C)NC(=O)Nn2cnnc2)c1 | – | – | 0.82µM | – | – | –
Cc1ccc(-n2c(C)cc(C(=O)COC(=O)c3c(C)noc3C)c2C)cc1 | – | 9.2µM | 9.2µM | – | – | -58
CCN(C(=O)Cn1c(=O)n(Cc2ccccc2)c(=O)c2c1c1cc(OC)ccc1n2C)c1ccccc1 | – | – | – | – | – | ·
O=C(Cn1c(=O)nc(-c2ccccc2)c2cc(Cl)ccc21)N1CCN(c2ccccc2F)CC1 | ? | ? | – | – | – | ·
Cn1c(=O)c2c(ncn2CC(=O)OCCCC(=O)c2ccc(Br)cc2)n(C)c1=O | – | 18.4µM | 6.51µM | – | – | –
CNC(=O)OC1CC2CC1[C@H]1CCCCN1C2=O (stereo partly drawn) | · | – | – | · | · | –
COC(=O)c1c(N)n(CCCN2CCOCC2)c2nc3ccccc3nc12 | – | – | – | – | – | –
CCCn1c(N)c(C(=O)CSc2nc(N)cc(=O)[nH]2)c(=O)n(C)c1=O | – | – | – | – | – | –
COC(=O)N1CC=CC1(C)C(=O)NCc1ccc(C)o1 (stereo not drawn) | · | · | · | – | · | ·
O=C1CC2(CCN(C(=O)c3ccc([N+](=O)[O-])cc3)CC2)Oc2ccccc21 | – | ? | ? | –[0.505 µM] | – | –
O=C(Nc1cc(Cl)cc(Cl)c1)c1cnn2c1NC(=C1CC1)C=C2C(F)F | – | – | – | · | – | ·
FC(F)(F)c1ccccc1-n1ccnc1 | – | ? | 16µM! | – | – | –
O=C(NNC(=O)c1ccc(Oc2cc(Cl)cc(Cl)c2)o1)c1ccccc1 | 20µM | ? | ? | – | – | –
Cc1nn(C)c(C)c1NC(=O)COc1ccc(F)cc1Br | – | ? | 13µM | – | – | –
CCOc1ccc(/C=N/NC(=O)COc2ccccc2-c2ccccc2)cc1 | – | 18µM | ? | – | – | –
CCCCCCCCN1[C@@H](CC(=O)OC)c2ccc(/C=C/C(=O)OC)cc2S1(=O)=O | – | – | – | · | – | ·
